The source made the active and inactive calls. The calls were made as follows: active = hit-call score of the fitted dose curve at least 0.9, where 1 is the maximum; inactive = score below 0.9.

Read-out in this assay: urokinase plasminogen activator (uPA), PLAU (gene 5328)
In words: BSK_KF3CT_uPA: BioMAP Diversity Plus: KF3CT Assay for urokinase plasminogen activator (uPA) Biomarker Activity (AID 2283075). To be noted: primary human keratinocytes with fibroblasts; actives raise or lower the signal. As for the experimental part: BSK_KF3CT is a cell-based, multiplexed-readout assay that uses keratinocytes and foreskin fibroblasts, a human skin primary cell co-culture, with measurements taken at 24 hours after chemical dosing in a 96-well plate.BSK_KF3CTA is an assay component measured in the BSK_KF3CT assay. It measures uPA antibody related to regulation of gene expression using ELISA technology.Data from the assay component BSK_KF3CTA was analyzed into 1 assay endpoint. This assay endpoint, BSK_KF3CTA, was analyzed with bidirectional fitting relative to DMSO as the negative control and baseline of activity. Using a type of binding reporter, gain or loss-of-signal activity can be used to understand changes in the signaling as they relate to the gene PLAU. Furthermore, this assay endpoint can be referred to as a primary readout, because this assay has produced multiple assay endpoints where this one serves a signaling function. To generalize the intended target to other relatable targets, this assay endpoint is annotated to the protease intended target family, where the subfamily is serine protease.
The levels of cell surface (or secreted, indicated by the prefix "s") biomarker endpoints were measured by ELISA. Overt cytotoxicity to cells in confluent adherent cultures (all systems other than the BT system) was assessed by measuring total protein levels using sulforhodamine B (SRB) staining in parallel cultures at the time of biomarker measurements, indicated as SRB endpoints. For proliferation assays for adherent cell types, individual cell types are cultured at sub-confluence and relative cell numbers quantified by SRB staining at time points optimized for each system (48 h: 3C and CASM3C systems; 72 h: BT and HDF3CGF systems; 96 h: SAg system). SRB was performed by staining cells with 0.1% SRB after fixation with 10% TCA and reading wells at 560 nm.Viability and proliferation of PBMC (T cells) was quantified by Alamar Blue reduction for the SAg and BT systems. For PBMC viability (referred to as PBMC Cytotoxicity within the assay endpoint names), cells were plated (75,000/well in a 96-well plate) and then chemical samples added for 1 h before addition of activators, SEB and TSST-1 (20 ng/mL final concentration each). Cells were incubated for 90 h. Then, Alamar Blue (20 uL/well) (Invitrogen, Cat DAL1100) was added for 6 h, and the plates were read with a fluorescence microplate reader at 546/580 nm (excitation/emission). For PBMC proliferation, cells were plated and activated as above but incubated for only 16 h prior to addition of Alamar Blue. Plates were read after 6 h.
Take `COP(N)(=S)OC`: the result was inactive.

As to `CC(Cl)(Cl)C(=O)O`, the result was inactive. The same measure, in the same setting: to `O=C(O)C(F)(F)OC(F)(F)C(F)(F)OC(F)(F)C(=O)O` belongs “inactive”; to `O=C(O)C(F)(F)OC(F)(F)C(F)(F)OC(F)(F)F`, “inactive”. As to `Nc1ccc(Cl)cc1`, the result was inactive.

Take `O=P1(N(CCCl)CCCl)NCCCO1` (stereo not given): the outcome was inactive. Same read-out and setting: to `FC(F)(F)C(F)(C(F)(F)F)C(F)(F)C(F)(F)CC1CO1` (stereo not given) belongs “inactive”; to `CCCCc1ccccc1`, “inactive”. `COP(=O)(O)OC`: the result was inactive. The same measure, in the same setting: under `CCOP(=S)(OCC)SCn1nnc2ccccc2c1=O` stands “inactive”; under `CCOS(=O)(=O)OCC`, “inactive”.

As for `C=CC(=O)OCC(CC)(COC(=O)C=C)COC(=O)C=C`, the AC50 was 3.11 µM (active).

`N#Cc1cc([N+](=O)[O-])ccc1N`: the outcome was inactive.

Turning to `Cc1ccc2c(c1N)C(=O)c1ccccc1C2=O`, the result was inactive.

For `Cc1ccc([N+](=O)[O-])cc1C`, the outcome was inactive. On the same count and under the same terms, to `COC(=O)C(F)(F)C(F)(F)OC(F)(C(F)(F)F)C(F)(F)OC(F)=C(F)F` (stereo not given) belongs “inactive”. As for `CCCCOCCOP(=O)(OCCOCCCC)OCCOCCCC`, the result was inactive. Regarding `O=S1(=O)OCC2C(CO1)C1(Cl)C(Cl)=C(Cl)C2(Cl)C1(Cl)Cl` (stereo not given), the result was inactive. Turning to `CCOP(=S)(OCC)SCSc1ccc(Cl)cc1`, the concentration at half-maximal activity (AC50) was 0.0705 µM (active). As to `Nc1ccc([N+](=O)[O-])cc1Cl`, the outcome was inactive. Still for that read-out and setting: to `O=C(O)C=CC(F)(C(F)(F)F)C(F)(F)F` belongs “inactive”. The same measure, in the same setting: to `CCOP(=S)(OCC)SCS(=O)(=O)CC` belongs “inactive”; to `CCOC(=O)c1ccccc1C(=O)OCC`, “inactive”. In the case of `CC(C)(C)c1ccc(O)cc1`, the result was inactive. The same measure, in the same setting: under `Cc1cccc(N)c1` stands “inactive”. On the same count and under the same terms, to `c1ccc2c(c1)Nc1ccccc1S2` belongs “inactive”.

In the case of `CCOc1ccc(C(C)(C)COCc2cccc(Oc3ccccc3)c2)cc1`, the outcome was inactive.

As for `CCN(CC)c1ccccc1`, the outcome was inactive. The same measure, in the same setting: under `O=C(O)C1C(C(=O)O)C2(Cl)C(Cl)=C(Cl)C1(Cl)C2(Cl)Cl` (stereo not given) stands “inactive”; under `COP(=O)(CCC(=O)NCO)OC`, “inactive”. Still for that read-out and setting: under `O=[N+]([O-])c1ccccc1` stands “inactive”; under `CC(C)(C)OOC(C)(C)C`, “inactive”; under `CCC1(c2ccccc2)C(=O)N=C(O)NC1=O` (stereo not given), “inactive”. For the compound `[N-]=[N+]=[N-]`, the result was inactive. Take `O=C(O)C(F)(F)C(F)(F)C(=O)O`: the result was inactive. Take `O=P(OCC(Br)CBr)(OCC(Br)CBr)OCC(Br)CBr` (stereo not given): the outcome was inactive. Turning to `CCCCN(CCCC)SN(C)C(=O)Oc1cccc2c1OC(C)(C)C2`, the outcome was inactive. The same measure, in the same setting: under `Cc1ccc(O)cc1C` stands “inactive”. For the compound `ClC(Cl)(Cl)c1ccccc1`, the outcome was inactive. Turning to `ClC1=C(Cl)C2(Cl)C3C(Cl)C(Cl)CC3C1(Cl)C2(Cl)Cl` (stereo not given), the AC50 was 27.9 µM (active).

The values above are taken from PubChem BioAssay (EPA / NIEHS).
